Source: PubChem BioAssay (NCI)
Values joined by “and” are separate entries in the source; they are usually repeats but may differ in a detail not shown here. Equal entries are not always repeated. The panel holds about 79,000 compounds, 15% with a hit somewhere; the sample as a whole holds those more often. Active and inactive are the calls of the source. Rule as the data show it: active = growth inhibition above about 70%; inactive = the rest.

test: NCI Yeast Anticancer Drug Screen. Data for the rad50 strain (AID 155);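 also: 0% = growth of vehicle-only cultures of the same strain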; conditions: S. cerevisiae rad50 strain growth inhibition, stronger effect = higher value; at 50.0 µM unless noted
Summary of the method: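 Yeast carrying a defined DNA repair defect were exposed to test compounds, and growth was compared with vehicle-treated controls to give percent inhibition.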

Row | Compound | growth inhibition
1 | Cc1nnc(N)nc1C | 33% (inactive)
2 | COc1ccc(C(=O)CC(c2ccccc2)C(C#N)c2ccccc2)cc1 (stereo not given) | 1.8% (inactive) and -5.7% (inactive)
3 | CN1CC2=C(NC(=S)NC2c2ccc(Cl)cc2)/C(=C/c2ccc(Cl)cc2)C1 (stereo not given) | -7.95% (inactive)
4 | CSc1nc(NC2OC(COC(C)=O)C(OC(C)=O)C(OC(C)=O)C2OC(C)=O)c(N=CC=Nc2c(NC3OC(COC(C)=O)C(OC(C)=O)C(OC(C)=O)C3OC(C)=O)nc(SC)[nH]c2=O)c(=O)[nH]1 (stereo not given) | -13.8% (inactive)
5 | Cc1ccc2c(c1)C1(c3ccc(Cl)cc3Cl)Oc3ccc(C)cc3C(c3ccc(Cl)cc3Cl)(O2)O1 | -1.5% (inactive)
6 | Cc1cc(Cl)ccc1NC(=O)Oc1ccc(C#N)cc1 | -13.8% (inactive)
7 | OCCN/N=C/c1ccncc1 | -4.35% (inactive)
8 | COS(=O)(=O)N(C)c1nc(N(C)C)nc(N(C)C)n1 | -2.25% (inactive)
9 | ON=C(c1ccccn1)c1ccccn1 | 11.1% (inactive)
10 | COC1OC2COC(C)(C)OC2C2OC(C)(C)OC12 (stereo not given) | 1.15% (inactive)
11 | CCOc1ccc(/C=C(\C(=O)c2ccccc2)S(=O)(=O)c2ccc(OC)cc2)cc1OC | 17.9% (inactive)
12 | CC(C)(C)[Si](C)(C)OCC1OC(n2cnc3c(=O)[nH]cnc32)CC1O (stereo not given) | 0.35% (inactive)
13 | COc1ccc(Cl)cc1NC(=O)Oc1ccc(NC(C)=O)cc1 | 3.2% (inactive)
14 | CSc1ccc2nncc(SC)c2c1 | 64.2% (inactive)
15 | OC(COc1cccc(C(F)(F)F)c1)CN1CCN(c2ccc(F)cc2)CC1 (stereo not given) | 86.8% (active)
16 | CCOc1ccc(N=Nc2c(-c3ccccc3)nn(C(=O)CC(=O)Nc3ccccc3Cl)c2-c2ccccc2)cc1 | 20.6% (inactive)
17 | CN(C)C(n1cc2c(c1)-c1ccc(Cl)cc1C(c1ccccc1F)=NC2)n1cc2c(c1)-c1ccc(Cl)cc1C(c1ccccc1F)=NC2 | 11.8% (inactive)
18 | C1CSCCSCCS1 | 11.6% (inactive)
19 | Cc1ncc(CO)c(/C=N\OCc2cccc(Cl)c2)c1O | 31.1% (inactive)
20 | N#C/C(=C\c1ccccc1)c1cccc(F)c1 | 28.9% (inactive)

Row | Compound | growth inhibition
21 | O=[N+]([O-])c1c[nH]c2ncnc(Cl)c12 | 4.25% (inactive)
22 | O=C(N/N=C/c1ccc(O)cc1)C(c1ccccc1)N1CCCCC1 (stereo not given) | 5.85% (inactive)
23 | COc1ccc(N=C=Nc2ccc(OC)cc2)cc1 | -1.45% (inactive)
24 | OCc1ccccc1Sc1ccccc1CO | 15.8% (inactive)
25 | CCNC(=O)c1ccc(C(C)C)cc1 | 8.4% (inactive)
26 | CCOC(=O)Cc1ccc(N(CCO)CCO)cc1 | 5.15% (inactive)
27 | Cc1cc(C(=O)C(C#N)=Nc2ccc(N(C)C)cc2)c(CN2C(=O)c3ccccc3C2=O)c(=O)n1C | 22.9% (inactive)
28 | O=C(O)c1cccc(OCCO)c1 | -10% (inactive)
29 | Nc1cncnc1N | 35.7% (inactive)
30 | CC1(C)Oc2ccccc2OC1O (stereo not given) | 1.5% (inactive)
31 | C/C=C/C=C/C(=O)OCCCC | 6.95% (inactive)
32 | Cc1ccc(C(=O)CC2=Nc3nnc(CCCCCCCc4nnc5n4C(=O)C(CC(=O)c4ccc(C)cc4)=N5)n3C2=O)cc1 | -9.45% (inactive)
33 | CC1CC1C(N)C1CC1C (stereo not given) | 10.3% (inactive)
34 | NC(=O)OCCOC(N)=O | 7.5% (inactive)
35 | N#CCNC(=O)Cc1ccccc1 | 10.2% (inactive)
36 | CN(C)c1ccc(C(c2ccc(N(C)C)cc2)c2ccc([N+](=O)[O-])cc2)cc1 | -3.75% (inactive)
37 | COCN(CCc1ccccc1)CCN(C)C | 1.4% (inactive)
38 | C[N+](C)(CCCCCCCCCC[N+](C)(C)CC(=O)c1ccccc1)CC(=O)c1ccccc1 | 36.2% (inactive)
39 | COc1cccc(C)c1NC(=O)NCCCl | 17.6% (inactive)
40 | COC1=CC(=O)c2cc3ccc(OC)c(N)c3nc2C1=O | 12.8% (inactive)

test: NCI Yeast Anticancer Drug Screen. Data for the mec2-1 strain (AID 157); conditions: S. cerevisiae mec2-1 strain, stronger effect = higher value; at 50.0 µM unless noted
Summary of the method: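 mec2-1 yeast strain, carrying an alteration in DNA damage repair or cell cycle control, was exposed to compounds; growth inhibition was measured relative to vehicle-treated controls.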

Row | Compound | growth inhibition
41 | Cc1nnc(N)nc1C | 9.5% (inactive)
42 | COc1ccc(C(=O)CC(c2ccccc2)C(C#N)c2ccccc2)cc1 (stereo not given) | 5.6% (inactive) and -8.55% (inactive)
43 | CN1CC2=C(NC(=S)NC2c2ccc(Cl)cc2)/C(=C/c2ccc(Cl)cc2)C1 (stereo not given) | 4.45% (inactive)
44 | CSc1nc(NC2OC(COC(C)=O)C(OC(C)=O)C(OC(C)=O)C2OC(C)=O)c(N=CC=Nc2c(NC3OC(COC(C)=O)C(OC(C)=O)C(OC(C)=O)C3OC(C)=O)nc(SC)[nH]c2=O)c(=O)[nH]1 (stereo not given) | -17.7% (inactive)
45 | Cc1ccc2c(c1)C1(c3ccc(Cl)cc3Cl)Oc3ccc(C)cc3C(c3ccc(Cl)cc3Cl)(O2)O1 | 1.5% (inactive)
46 | Cc1cc(Cl)ccc1NC(=O)Oc1ccc(C#N)cc1 | -18.4% (inactive)
47 | OCCN/N=C/c1ccncc1 | -52.2% (inactive)
48 | COS(=O)(=O)N(C)c1nc(N(C)C)nc(N(C)C)n1 | -12.2% (inactive)
49 | ON=C(c1ccccn1)c1ccccn1 | -7.6% (inactive)
50 | COC1OC2COC(C)(C)OC2C2OC(C)(C)OC12 (stereo not given) | 5.35% (inactive)
51 | CCOc1ccc(/C=C(\C(=O)c2ccccc2)S(=O)(=O)c2ccc(OC)cc2)cc1OC | 45.5% (inactive)
52 | CC(C)(C)[Si](C)(C)OCC1OC(n2cnc3c(=O)[nH]cnc32)CC1O (stereo not given) | 6.2% (inactive)
53 | COc1ccc(Cl)cc1NC(=O)Oc1ccc(NC(C)=O)cc1 | -0.6% (inactive)
54 | CSc1ccc2nncc(SC)c2c1 | 7.05% (inactive)
55 | OC(COc1cccc(C(F)(F)F)c1)CN1CCN(c2ccc(F)cc2)CC1 (stereo not given) | 88% (active)
56 | CCOc1ccc(N=Nc2c(-c3ccccc3)nn(C(=O)CC(=O)Nc3ccccc3Cl)c2-c2ccccc2)cc1 | -8.2% (inactive)
57 | CN(C)C(n1cc2c(c1)-c1ccc(Cl)cc1C(c1ccccc1F)=NC2)n1cc2c(c1)-c1ccc(Cl)cc1C(c1ccccc1F)=NC2 | -8.8% (inactive)
58 | C1CSCCSCCS1 | 0.9% (inactive)
59 | Cc1ncc(CO)c(/C=N\OCc2cccc(Cl)c2)c1O | 16.3% (inactive)
60 | N#C/C(=C\c1ccccc1)c1cccc(F)c1 | 24.6% (inactive)

Row | Compound | growth inhibition
61 | O=[N+]([O-])c1c[nH]c2ncnc(Cl)c12 | 0.6% (inactive)
62 | O=C(N/N=C/c1ccc(O)cc1)C(c1ccccc1)N1CCCCC1 (stereo not given) | -7.05% (inactive)
63 | COc1ccc(N=C=Nc2ccc(OC)cc2)cc1 | -15% (inactive)
64 | OCc1ccccc1Sc1ccccc1CO | -8.6% (inactive)
65 | CCNC(=O)c1ccc(C(C)C)cc1 | -7.2% (inactive)
66 | CCOC(=O)Cc1ccc(N(CCO)CCO)cc1 | 7.4% (inactive)
67 | Cc1cc(C(=O)C(C#N)=Nc2ccc(N(C)C)cc2)c(CN2C(=O)c3ccccc3C2=O)c(=O)n1C | -12.1% (inactive)
68 | O=C(O)c1cccc(OCCO)c1 | -11.2% (inactive)
69 | Nc1cncnc1N | 7.25% (inactive)
70 | CC1(C)Oc2ccccc2OC1O (stereo not given) | 0.85% (inactive)
71 | C/C=C/C=C/C(=O)OCCCC | -0.65% (inactive)
72 | Cc1ccc(C(=O)CC2=Nc3nnc(CCCCCCCc4nnc5n4C(=O)C(CC(=O)c4ccc(C)cc4)=N5)n3C2=O)cc1 | 22.4% (inactive)
73 | CC1CC1C(N)C1CC1C (stereo not given) | 3.15% (inactive)
74 | NC(=O)OCCOC(N)=O | 1% (inactive)
75 | N#CCNC(=O)Cc1ccccc1 | -10.2% (inactive)
76 | CN(C)c1ccc(C(c2ccc(N(C)C)cc2)c2ccc([N+](=O)[O-])cc2)cc1 | -35.7% (inactive)
77 | COCN(CCc1ccccc1)CCN(C)C | 5.1% (inactive)
78 | C[N+](C)(CCCCCCCCCC[N+](C)(C)CC(=O)c1ccccc1)CC(=O)c1ccccc1 | -7.25% (inactive)
79 | COc1cccc(C)c1NC(=O)NCCCl | 1.05% (inactive)
80 | COC1=CC(=O)c2cc3ccc(OC)c(N)c3nc2C1=O | -7.2% (inactive)
